Here are results for nine compounds from PubChem BioAssay (NCATS).

Results filed as inconclusive are left out. Values without a mark were called inactive. Active and inactive are the calls of the source. The call rests on the fitted dose curve; in most records, active means well fitted curve in the direction sought with a large enough effect; inconclusive means small, poorly fitted or top-dose-only effect, or another doubt; inactive means no such curve, though single readings can be large; an effect the other way counts as inactive or inconclusive.

In one assay the test system is CRL-7250. Briefly: Cytotoxic Profiling of Annotated Libraries Using Quantitative High-Throughput Screening (AID 1296008). Further: nearly all actives have a fitted effect of over 60% in size. On max response: on the % scale 0 is the no-effect control and ±100 the full control effect. The note with it: Five cell lines viability, CellTiter-Glo ATP luminescence, 48-72 h; max response: active compounds read low. In outline: (§1)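 Compounds were pin-transferred onto cells and incubated 48 or 72 hr at 37 degree Celsius, 95% humidity. CellTiter-Glo was added, plates sat 10 min at room temperature, then ATP-coupled luminescence was imaged as the viability read-out.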
(In ATP-based viability assays light output follows the ATP content of the culture.)

Another assay concerns KB-3-1. The assay is described as above. The note with it: Five cell lines viability, CellTiter-Glo ATP luminescence, 48-72 h; max response: active compounds read low. The gist of the method: as §1
Assay [1] relates to NIH3T3. The assay is described as above. The note with it: Five cell lines viability, CellTiter-Glo ATP luminescence, 48-72 h; max response: active compounds read low. The gist of the method: as §1
For the next assay, the system named is C33A. Briefly: Primary qHTS to identify gynecologic anti-cancer compounds using libraries of approved drugs and bioactive compounds (AID 1345084). Further: nearly all actives have a fitted effect of over 55% in size. On activity change, negative = cytotoxicity: on the % scale 0 is the no-effect control and ±100 the full control effect. The note with it: Gynecologic cancer cell panel viability, ATPlite luminescence, 48 h; series mostly up to 57.5 µM. In outline: (§2)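 Five-point cytotoxicity, 48 h drug exposure at 37 C, 5% CO2, on cells seeded 16 h beforehand. ATP content read by ATPlite luminescence.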
In general terms: In qHTS, concentration-response curves come from the screen itself.

For the next assay, the system named is CAOV3. The description is as above. The note with it: Gynecologic cancer cell panel viability, ATPlite luminescence, 48 h; series mostly up to 57.5 µM. In outline: as §2
The subject of the next assay is JEG-3. Described as above. The note with it: Gynecologic cancer cell panel viability, ATPlite luminescence, 48 h; series mostly up to 57.5 µM. The gist of the method: as §2
For the next assay, the system named is OV90. The description is as above. The note with it: Gynecologic cancer cell panel viability, ATPlite luminescence, 48 h; series mostly up to 57.5 µM. The gist of the method:
as §2

In another assay the test system is CASKI. The description is as above. The note with it: Gynecologic cancer cell panel viability, ATPlite luminescence, 48 h; series mostly up to 57.5 µM. In outline: as §2
The test system of a further assay is Es-2. The description is as above. The note with it: Gynecologic cancer cell panel viability, ATPlite luminescence, 48 h; series mostly up to 57.5 µM. In outline: as §2
In the next assay the test system is HeLa. Described as above. The note with it: Gynecologic cancer cell panel viability, ATPlite luminescence, 48 h; series mostly up to 57.5 µM. In outline: as §2
Assay [2] has as its system Hek293T. The description is as above. The note with it: Gynecologic cancer cell panel viability, ATPlite luminescence, 48 h, control line for the selectivity index; series mostly up to 57.5 µM. In outline: as §2
For a further assay, the system named is HEK293. Briefly: Cytotoxic Profiling of Annotated Libraries Using Quantitative High-Throughput Screening (AID 1296008). Further: nearly all actives have a fitted effect of over 60% in size. On max response: on the % scale 0 is the no-effect control and ±100 the full control effect. The note with it: Five cell lines viability, CellTiter-Glo ATP luminescence, 48-72 h; max response: active compounds read low. In outline:
as §1

In assay [3] the test system is HaCat. The description is as above. The note with it: Five cell lines viability, CellTiter-Glo ATP luminescence, 48-72 h; max response: active compounds read low. In outline: as §1
The test system of assay [4] is HACAT. Kind of assay: qHTS assay to identify novel small-molecules to repurpose for Merkel cell carcinoma treatment (AID 1296009). Further: nearly all actives have a fitted effect of over 60% in size. The note with it: MCC and control cell lines, CellTiter-Glo viability, 72 h; at 44.8 µM (top of the series) unless noted. The gist of the method:
(§3)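 Luminescence from CellTiter-Glo, read 10 min after addition at room temperature, reported viability following a 72 hr, 37 degree celsius treatment with NPC or MIPE compounds in titration; values normalized to plate controls.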

For assay [5], the system named is NIH3T3. The assay is described as above. The note with it: MCC and control cell lines, CellTiter-Glo viability, 72 h; series mostly up to 44.8 µM. The gist of the method: as §3
Another assay concerns PA-1. Kind of assay: Primary qHTS to identify gynecologic anti-cancer compounds using libraries of approved drugs and bioactive compounds (AID 1345084). Further: nearly all actives have a fitted effect of over 55% in size. On activity change, negative = cytotoxicity: on the % scale 0 is the no-effect control and ±100 the full control effect. The note with it: Gynecologic cancer cell panel viability, ATPlite luminescence, 48 h; series mostly up to 57.5 µM. The gist of the method:
as §2

The test system of assay [6] is HEK293T. Briefly: qHTS assay to identify novel small-molecules to repurpose for Merkel cell carcinoma treatment (AID 1296009). Further: nearly all actives have a fitted effect of over 60% in size. The note with it: MCC and control cell lines, CellTiter-Glo viability, 72 h. The gist of the method:
as §3
Potency means the concentration at half of the fitted maximal effect.

As to `CC(=O)O[C@@]12CO[C@@H]1C[C@H](O)[C@@]1(C)C(=O)[C@H](O)C3=C(C)[C@@H](OC(=O)[C@H](O)[C@@H](NC(=O)OC(C)(C)C)c4ccccc4)C[C@@](O)([C@@H](OC(=O)c4ccccc4)C12)C3(C)C` (some centres not stated), the Potency was 0.005 µM (active) with CRL-7250, 0.0036 µM (active) with KB-3-1 and 0.0224 µM (active) in the assay with NIH3T3 [1]. For the same compound, the Potency result in the assay on C33A, in the assay on CAOV3, in the assay with JEG-3 and with OV90 was “inactive” in each case.

As to `CNc1nc(Nc2ccc(C(=O)N3CCOCC3)cc2OC)nc2[nH]cc(Cl)c12`, the max response in the assay with CRL-7250 was 1.38%. Also, in the assay on KB-3-1, the Potency is 10.3 µM (active). Besides, the Potency result in the assay on C33A, with CAOV3, with CASKI, in the assay on Es-2, with HeLa and in the assay on Hek293T [2] was “inactive” in each case. Further, the Potency result in the assay on JEG-3 and in the assay with OV90 was “inactive” in each case.

Regarding `C=C1CO[C@@]2(O[C@H]3CC4C5CC=C6C[C@@H](O)C[C@@H](O[C@@H]7OC[C@H](O)[C@H](O[C@@H]8OC[C@@H](O)[C@H](O)[C@H]8O)[C@H]7O[C@@H]7O[C@@H](C)[C@H](OC(C)=O)[C@@H](OC(C)=O)[C@H]7OC(C)=O)[C@]6(C)C5CC[C@]4(C)[C@@H]3[C@@H]2C)[C@@H](O)[C@H]1OC1OC(C)C(O)C(O)C1O` (some centres not stated), in the assay on HEK293, the max response was -19.9%. In addition, the compound was classed as inactive in the assay with HaCat [3] and in the assay on NIH3T3 [1]. The outcome with HACAT [4] and with NIH3T3 [5] was “inactive [at 9.27 µM]” in each case. Further, the activity change, negative = cytotoxicity is -13% [at 6.55 µM] in the assay with CAOV3; -16.5% [at 6.55 µM] in the assay on CASKI; -0.0762% [at 6.55 µM] with Es-2; -7.77% [at 6.55 µM] with HeLa; -3.45% [at 6.55 µM] in the assay with Hek293T [2]; -10.9% [at 6.55 µM] with JEG-3. In addition, the Potency with OV90 is 2.82 µM (active); with PA-1 it was 3.55 µM (active).

Turning to `CN(CC1COCCO1)S(=O)(=O)Nc1ccc2ccc3ncc(-c4cnn(C)c4)cc3c(=O)c2c1` (configuration not stated), the Potency is 5.8 µM (active) with CRL-7250, 3.26 µM (active) in the assay with NIH3T3 [1], 6.51 µM (active) in the assay with HEK293T [6] and 14.1 µM (active) in the assay with HeLa. Moreover, the Potency result in the assay on C33A, in the assay on CASKI, in the assay with Es-2, with Hek293T [2], in the assay on JEG-3 and in the assay on OV90 was “inactive” in each case.

With `O=C(c1c(F)ccc(NS(=O)(=O)N2CC[C@@H](F)C2)c1F)c1c[nH]c2ncc(-c3cnc(C4CC4)nc3)cc12`, in the assay with CRL-7250, the Potency is 23.1 µM (active). In the assay with KB-3-1, the max response is -23.7%. The Potency entry in the assay on C33A, with CASKI, in the assay on HeLa, in the assay on Hek293T [2], in the assay on JEG-3 and with PA-1 was “inactive” in each case.

For `CC1(C)CCCC2(C)C1C(=O)C=C(C(=O)O)C2(O)C(=O)O` (configuration not stated), the figures for the max response in the assay on CRL-7250 and in the assay with NIH3T3 [1] were -16% and -3.77%, respectively. In addition, the Potency result in the assay with C33A, in the assay on CAOV3, in the assay with CASKI, in the assay with Es-2, in the assay with HeLa and in the assay on Hek293T [2] was “inactive” each time. Besides, the Potency result in the assay on JEG-3, with OV90 and with PA-1 was “inactive” throughout.

`CCS(=O)c1nc(-c2cccc(OCc3ccccc3)c2)cc(C(F)(F)F)n1` (configuration not stated): the max response in the assay on CRL-7250 was 1.1%. Moreover, the Potency in the assay on NIH3T3 [1] was 18.4 µM (active). Also, the Potency result with CASKI, with Es-2, in the assay on HeLa and with OV90 was “inactive” in each case.

For the compound `FC(F)(F)c1ccc(CNc2ccc(Cc3c[nH]c4ncc(Cl)cc34)cn2)cn1`, in the assay with HEK293, the Potency was 26.3 µM (active).

In the case of `CO[C@@H]1CC(OC2CCC3(C)C(CCC45CCC(C6=CC(=O)OC6)C(C)(CCC43)C5=O)C2)O[C@H](C)[C@@H]1O[C@@H]1O[C@H](CO[C@@H]2O[C@H](CO)[C@@H](O)[C@H](O)[C@H]2O)[C@@H](O)[C@H](O)[C@H]1O` (some centres not stated), the results for the Potency in the assay on CRL-7250, in the assay on KB-3-1 and with Es-2 were 2.46 µM (active), 3.48 µM (active) and 3.16 µM (active), respectively. Moreover, the max response in the assay with NIH3T3 [1] was -1.96%. In addition, the activity change, negative = cytotoxicity in the assay with CASKI was -0.149% [at 11.6 µM]; in the assay on OV90, -22.2% [at 11.6 µM].
